The nature of experiment [1]: viability loss in pontine glioma line – cell-based, SU-DIPG-XVII, MIPE5.0, CellTiter-Glo, qHTS, dose response (AID 1347060).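 For AC50: cells exposed to compound for 48 hours before viability readout.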 The following applies: CellTiter-Glo ATP luminescence.
Experiment [2] is described as follows: viability loss in pontine glioma line – cell-based, SU-DIPG-XIII, MIPE5.0, CellTiter-Glo, qHTS, dose response (AID 1347064; cut-off not given, nearly all actives have AC50 up to about 23 µM;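 for AC50: cells exposed to compound for 48 hours before the viability read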). The settings on record: CellTiter-Glo ATP luminescence.
Experiment [3] is described as follows: compounds altering HSF1 focus formation in cells – imaging, Selleck Cancer Library (AID 1347162; in the data active = plate-normalised HSF1 focus index below about 0.46). The following applies: human cells, HSF1 nuclear foci imaging, at 10 µM; SSMD: measured here: HSF1 foci SSMD mean; cell count: measured here: cell number; plate-normalised HSF1 focus index: stronger effect = lower value.
Experiment [4] concerns the target NAD(+) hydrolase SARM1 (Homo sapiens) (UniProt Q6SZW1). The experiment can be described thus: blocking NAD cleavage by SARM1 SAM-TIR – cell lysate, NAD-Glo luminescence (AID 1508614;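 active = compound whose remaining NAD level is above about 45 nM, limit read from the data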;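 note: higher remaining NAD means stronger inhibition of SARM1 NADase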). The settings on record: SAM-TIR HEK293T lysate NADase, at 1 µM, stronger effect = higher value.
Experiment [5] can be described thus: viability loss in pontine glioma line – cell-based, SU-DIPG-XIII, MIPE4.0, CellTiter-Glo, qHTS, dose response (AID 1347061; cut-off not given, nearly all actives have AC50 up to about 37 µM;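 note: cells exposed to compound for 48 hours before readout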). The settings on record: CellTiter-Glo ATP luminescence.
Experiment [6] in a line: compounds altering circadian rhythm period length – cell-based, LOPAC library, luminescence reporter (AID 2774; call rule not given here;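 note: values are relative to mean of DMSO wells on each plate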). The following applies: circadian reporter cells, at 7 µM, actives lie on both sides.
In experiment [7] the test system is Hepatitis C virus NS3 helicase. The experiment can be described thus: blockers of NS3h binding to ssDNA – biochemical, fluorescence polarization, LOPAC1280 library, primary screen (AID 687035; in the data active = inhibition above about 37%). The following applies: Purified HCV NS3 helicase, Cy5-dT15 ssDNA binding fluorescence polarization; stronger effect = higher value; concentration not given here.
Experiment [8] is described as follows: compounds altering Cy5-DNA-NS3h complex signal – biochemical, LOPAC1280, artefact control for HCV NS3 helicase inhibitor project (AID 687037; call rule not given here). The following applies: Cy5-DNA-NS3h complex fluorescence interference counterscreen.

Each structure is given as a SMILES string. Records with an inconclusive call do not appear. Active and inactive are the calls of the source. Unless noted, no cut-off is given here; in the data, nearly all actives have AC50 up to about 26 µM.

NAD(+) hydrolase SARM1 (Homo sapiens), sequence (Q6SZW1 whole entry, looked up): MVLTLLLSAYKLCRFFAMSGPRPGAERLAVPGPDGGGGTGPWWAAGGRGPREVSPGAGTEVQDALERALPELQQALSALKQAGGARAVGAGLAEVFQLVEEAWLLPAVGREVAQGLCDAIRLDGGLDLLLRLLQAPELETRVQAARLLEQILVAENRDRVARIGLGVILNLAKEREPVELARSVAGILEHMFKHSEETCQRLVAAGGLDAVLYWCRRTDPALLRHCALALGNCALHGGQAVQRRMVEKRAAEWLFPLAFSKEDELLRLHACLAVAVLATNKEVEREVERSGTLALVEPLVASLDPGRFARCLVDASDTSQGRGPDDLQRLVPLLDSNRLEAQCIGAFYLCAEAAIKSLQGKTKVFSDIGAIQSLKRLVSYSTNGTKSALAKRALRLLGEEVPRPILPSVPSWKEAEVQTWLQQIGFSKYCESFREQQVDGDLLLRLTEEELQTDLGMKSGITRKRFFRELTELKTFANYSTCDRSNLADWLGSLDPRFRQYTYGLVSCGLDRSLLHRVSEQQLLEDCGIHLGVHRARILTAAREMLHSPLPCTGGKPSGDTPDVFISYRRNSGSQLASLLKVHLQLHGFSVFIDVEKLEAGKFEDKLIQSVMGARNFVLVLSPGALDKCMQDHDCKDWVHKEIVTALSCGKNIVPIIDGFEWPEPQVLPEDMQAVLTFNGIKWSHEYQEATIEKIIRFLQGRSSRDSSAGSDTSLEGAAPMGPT

For the compound `CCC1=C[C@@H]2CN(C1)Cc1c([nH]c3ccccc13)[C@@](C(=O)OC)(c1cc3c(cc1OC)N(C)[C@H]1[C@@](O)(C(=O)OC)[C@H](OC(C)=O)[C@]4(CC)C=CCN5CC[C@]31[C@@H]54)C2`, the concentration at half-maximal activity (AC50) in experiment [1] is 0.204 µM (active). Besides, in experiment [2], the concentration at half-maximal activity (AC50) is 2.29 µM (active). In experiment [3], the SSMD came to 1.19, the cell count was 6320 and the plate-normalised HSF1 focus index was 1.08 (inactive).

In the case of `Clc1ccc(C(Cn2ccnc2)OCc2ccc(Sc3ccccc3)cc2)c(Cl)c1` (stereo not given), the AC50 in experiment [1] and in experiment [2] was 20.9 µM (active) throughout.

With `COc1ccc(-c2ccc3cc(C(=O)O)ccc3c2)cc1C12CC3CC(CC(C3)C1)C2`, in experiment [1], the half-maximal activity concentration (AC50) was 3.32 µM (active). Also, the remaining NAD in experiment [4] was 10 nM (inactive).

In the case of `O=C(Nc1ccc(S(=O)(=O)N2CCOCC2)cc1)c1cc(Cl)ccc1NS(=O)(=O)c1ccc(Cl)s1`, in experiment [1], the compound was called inactive.

Consider `CN1CCCN=C1/C=C/c1cccs1`, for which, in experiment [1], the result was inactive.

As to `Cc1cc(=O)c2c(O)c3c(O)cc(=O)c4c3c3c(cc(O)c1c23)C(C)(C)C=4O`, in experiment [5], the concentration at half-maximal activity (AC50) is 11.8 µM (active).

As for `CN(C)C(=O)COC(=O)Cc1ccc(OC(=O)c2ccc(N=C(N)N)cc2)cc1`, the compound was called inactive in experiment [1] and in experiment [2].

On to `c1cnc2cc3c(cc2n1)C1CNCC3C1`, for which the outcome in experiment [1], in experiment [5] and in experiment [2] was inactive.

In the case of `Cc1nnc(C(=O)NC(C)(C)c2nc(C(=O)NCc3ccc(F)cc3)c(O)c(=O)n2C)o1`, the compound was called inactive in experiment [1] and in experiment [5].

With `C=CC(=O)Nc1cc2c(Nc3ccc(F)c(Cl)c3)ncnc2cc1OCCCN1CCOCC1`, the AC50 was 6.61 µM (active) in experiment [1] and 9.34 µM (active) in experiment [2].

For `CCOC(=O)c1c(C)n(C)c2ccc(O)cc12`, the outcome in experiment [1] was inactive.

For the compound `N[C@@H](Cc1c[nH]c2ccc(O)cc12)C(=O)O`, the period change in experiment [6] was -0.25 h (inactive). Further, the inhibition in experiment [7] is -3% (inactive). The fluorescence ratio (interference) in experiment [8] is 1 (inactive). The call in experiment [1], in experiment [5] and in experiment [2] was inactive.

On to `O=[N+]([O-])c1cncn1CCN1CCOCC1`, for which the result in experiment [1] and in experiment [2] was inactive.

As for `N#Cc1c(N(CC(=O)O)CC(=O)O)sc(C(=O)O)c1CC(=O)O`, the compound was classed as inactive in experiment [1], in experiment [5] and in experiment [2].

Consider `Cc1ccc(Nc2nccc(N(C)c3ccc4c(C)n(C)nc4c3)n2)cc1S(N)(=O)=O`, for which the AC50 in experiment [1] was 3.32 µM (active). In addition, the AC50 in experiment [2] is 3.72 µM (active). Also, in experiment [3], the SSMD amounted to 1.61, the cell count worked out at 7340 and the plate-normalised HSF1 focus index is 1.1 (inactive).

Take `CCCCc1oc2ccc(NS(C)(=O)=O)cc2c1C(=O)c1ccc(OCCCN(CCCC)CCCC)cc1`: the AC50 in experiment [1] is 13.2 µM (active); in experiment [5], 18.7 µM (active); in experiment [2], 11.8 µM (active).

With `Cc1ccccc1C(=O)Nc1ccc(C(=O)N2CCCC(O)c3cc(Cl)ccc32)c(C)c1` (stereo not given), the compound was classed as inactive in experiment [1] and in experiment [5].

On to `CC(=O)N[C@H]1[C@H]([C@H](O)[C@H](O)CO)OC(C(=O)O)=C[C@@H]1N=C(N)N`, for which, in experiment [5], the call was inactive.

`Cc1cc2c(cc1CC(=O)c1sccc1S(=O)(=O)Nc1onc(C)c1Cl)OCO2`: in experiment [1], the compound was called inactive.

`CC(C)C[C@H](NC(=O)[C@H](CCc1ccccc1)NC(=O)CN1CCOCC1)C(=O)N[C@@H](Cc1ccccc1)C(=O)N[C@@H](CC(C)C)C(=O)[C@@]1(C)CO1`: the AC50 in experiment [1] was 0.0148 µM (active); in experiment [2], 0.00742 µM (active).

With `CNC(=O)c1ccccc1Sc1ccc2c(/C=C/c3ccccn3)n[nH]c2c1`, the concentration at half-maximal activity (AC50) in experiment [1] is 1.32 µM (active). Besides, the half-maximal activity concentration (AC50) in experiment [2] was 1.48 µM (active). Also, in experiment [3], the SSMD stood at 5.16, the cell count amounted to 7390 and the plate-normalised HSF1 focus index was 1.18 (inactive).

Take `CC(C)(C)C(=O)Oc1ccc(S(=O)(=O)Nc2ccccc2C(=O)NCC(=O)O)cc1`: the inhibition in experiment [7] was -5% (inactive). In addition, the fluorescence ratio (interference) in experiment [8] was 0.9 (inactive). Moreover, the call in experiment [1], in experiment [5] and in experiment [2] was inactive.

Turning to `Clc1ccc(C(Cn2ccnc2)OCc2c(Cl)cccc2Cl)c(Cl)c1` (stereo not given), the AC50 was 23.5 µM (active) in experiment [1] and 20.9 µM (active) in experiment [2].

Consider `CC(C(=O)O)c1ccc2c(c1)CC(=O)c1ccccc1S2` (stereo not given), for which the compound was called inactive in experiment [1] and in experiment [2]. Also, in experiment [5], the concentration at half-maximal activity (AC50) is 0.0059 µM (active).

As to `CC(C)OC(=O)OCOP(=O)(CO[C@H](C)Cn1cnc2c(N)ncnc21)OCOC(=O)OC(C)C`, the compound was called inactive in experiment [5].

As to `CC(=O)OCC(=O)[C@@]12N=C(C)O[C@@H]1C[C@H]1[C@@H]3CCC4=CC(=O)C=C[C@]4(C)[C@H]3[C@@H](O)C[C@@]12C`, the compound was classed as inactive in experiment [1], in experiment [5] and in experiment [2]. Besides, in experiment [4], the remaining NAD is 10 nM (inactive).

As for `CCOC(=O)c1ccc(C#Cc2ccc3c(c2)C(C)(C)CCS3)nc1`, in experiment [1], the concentration at half-maximal activity (AC50) is 26.3 µM (active).

Turning to `COCCCN1CCC(NC(=O)c2cc(Cl)c(N)c3c2OCC3)CC1`, the compound was called inactive in experiment [1].

`COc1ccc2cccc(CCNC(C)=O)c2c1`: the result in experiment [5] and in experiment [2] was inactive.

Turning to `CCCCN(CCCC)CC(O)c1cc(Cl)cc2c1-c1ccc(Cl)cc1/C2=C/c1ccc(Cl)cc1` (stereo not given), the result in experiment [5] was inactive.

For the compound `CC1(C)CCC(C)(C)c2cc(NC(=O)c3ccc(C(=O)O)cc3)ccc21`, the compound was called inactive in experiment [1] and in experiment [2]. Further, the concentration at half-maximal activity (AC50) in experiment [5] is 23.5 µM (active).

As to `O=C(O)c1ccc(-n2nc(-c3ccccc3O)nc2-c2ccccc2O)cc1`, the AC50 in experiment [1] is 16.6 µM (active).

`O=P(O)(O)C(O)(Cn1ccnc1)P(=O)(O)O`: the compound was classed as inactive in experiment [1], in experiment [5] and in experiment [2].

In the case of `N=C(N)c1ccc2cc(OC(=O)c3ccc(N=C(N)N)cc3)ccc2c1`, the call in experiment [5] and in experiment [2] was inactive.

With `Cc1ccc(C(=O)c2cc(O)c(O)c([N+](=O)[O-])c2)cc1`, the call in experiment [1], in experiment [5] and in experiment [2] was inactive.

As for `C[C@]12CCC(=O)C=C1[C@@H]1C[C@@H]1[C@H]1[C@@H]3[C@@H]4C[C@@H]4[C@@]4(CCC(=O)O4)[C@@]3(C)CC[C@@H]12`, the result in experiment [1], in experiment [5] and in experiment [2] was inactive. For the same compound, the remaining NAD in experiment [4] was 10 nM (inactive).

`NCCCC(N)(C(=O)O)C(F)F` (stereo not given): the period change in experiment [6] is -0.04 h (inactive). Further, the inhibition in experiment [7] is -3% (inactive). For the same compound, the fluorescence ratio (interference) in experiment [8] was 1 (inactive). Moreover, the outcome in experiment [1] and in experiment [2] was inactive.

Regarding `Cc1c(C(=O)NN2CCCCC2)nn(-c2ccc(Cl)cc2Cl)c1-c1ccc(Cl)cc1`, the AC50 in experiment [5] was 20.9 µM (active).

Consider `Cc1ccc(-c2ncc(Cl)cc2-c2ccc(S(C)(=O)=O)cc2)cn1`, for which the compound was classed as inactive in experiment [2].

These data come from PubChem BioAssay.
